Assay [1] has as its target Retinaldehyde dehydrogenase 3 (Homo sapiens) (UniProt P47895). Description: qHTS for Inhibitors of the Aldehyde Dehydrogenase Family (ALDH1A3) Primary screen (AID 2061315). The settings on record: ALDH inhibition qHTS; series mostly up to 56 µM. On the technique in general: In qHTS, concentration-response curves come from the screen itself.
Assay [2] deals with Aldehyde dehydrogenase 1A1 (Homo sapiens) (UniProt P00352). Nature of the assay: qHTS for Inhibitors of the Aldehyde Dehydrogenase Family (ALDH1A1) Confirmatory screens (AID 2061316). Also: potency is read from the fitted curve at half-maximal effect; nearly all actives have a fitted effect of over 65% in size. The note with it: ALDH inhibition qHTS; series mostly up to 47.3 µM.
A short description of assay [3]: BET inhibitor-based combinations targeting novel dependencies in MECOM-rearranged (r) AML: SET-2 cell line (AID 2202231). Also: nearly all actives have a fitted effect of over 35% in size. Also: potency is read from the fitted curve at half-maximal effect. The settings on record: SET-2 AML cells viability, CellTiter-Glo luminescence, 48 h; viability: active compounds read low, concentration not given here. The method, boiled down:
(§1)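 Luminescent ATP readout (CellTiter-Glo) after 48 hr drug exposure gives viability. Curves span 11 concentrations and are normalized to DMSO and empty wells. Activity is reported as area under the curve and its Z-transform within each cell line.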
(Cellular ATP, detected with luciferase, serves as a proxy for viable cell number.)

Assay [4] in a line: BET inhibitor-based combinations targeting novel dependencies in MECOM-rearranged (r) AML: OCI-AML3 cell line (AID 2202232). Also: nearly all actives have a fitted effect of over 35% in size. Also: potency is read from the fitted curve at half-maximal effect. The settings on record: CellTiter-Glo luminescence, 48 h; Potency: OCI-AML3 viability; series mostly up to 46 µM. The method, boiled down: as §1
The nature of assay [5]: BET inhibitor-based combinations targeting novel dependencies in MECOM-rearranged (r) AML: MV-4-11 cell line (AID 2202233). Also: nearly all actives have a fitted effect of over 45% in size. Also: potency is read from the fitted curve at half-maximal effect. The settings on record: MV-4-11 AML viability, CellTiter-Glo luminescence, 48 h; series mostly up to 46 µM. The method, boiled down: (§2)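 Luminescent ATP readout (CellTiter-Glo, 15 min at room temperature) after 48 hr drug exposure gave viability. Dose-response curves, normalized to DMSO and empty-well controls, were summarized as area under the curve and its mean-centred Z-score.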

Assay [6] in a line: BET inhibitor-based combinations targeting novel dependencies in MECOM-rearranged (r) AML: HNT-34 cell line (AID 2202234). Also: nearly all actives have a fitted effect of over 35% in size. Also: potency is read from the fitted curve at half-maximal effect. The settings on record: HNT-34 AML viability, CellTiter-Glo luminescence, 48 h; series mostly up to 46 µM. The method, boiled down: as §2
Assay [7] is described as follows: BET inhibitor-based combinations targeting novel dependencies in MECOM-rearranged (r) AML: UCSD-AML1 cell line (AID 2202235). Also: potency is read from the fitted curve at half-maximal effect; nearly all actives have a fitted effect of over 40% in size. The settings on record: UCSD-AML1 AML cells viability, CellTiter-Glo, 48 h; series mostly up to 46 µM. Put shortly: as §2
The nature of assay [8]: BET inhibitor-based combinations targeting novel dependencies in MECOM-rearranged (r) AML: AML-191 cell line (AID 2202236; also: potency is read from the fitted curve at half-maximal effect; nearly all actives have a fitted effect of over 35% in size). The note with it: AML-191 viability, CellTiter-Glo luminescence, 48 h; series mostly up to 46 µM. Put shortly:
as §1

Records with an inconclusive call do not appear. A call without a number means that no potency is given here. Values without a mark were called inactive. Calls of active or inactive are those of the source. Calls follow the shape of the dose curve; as a rule, active = well fitted curve in the direction sought with a large enough effect; inconclusive = small, poorly fitted or top-dose-only effect, or another doubt; inactive = no such curve, though single readings can be large; an effect the other way counts as inactive or inconclusive.

Consider `Cc1ccnc(NC(=S)N2CCN(c3ccccc3C(F)(F)F)CC2)c1`, for which the Potency entry in assay [1] is “inactive”. `O=C1CCCC2=C1C(c1ccn[nH]1)N=C(Nc1nc3ccccc3o1)N2` (centres undefined): in assay [1], the Potency entry is “inactive”. With `Cc1c(C(N)=O)[nH]c2c1C(=O)CC(c1ccco1)C2` (centres undefined), the Potency entry in assay [1] was “inactive”. The same measure, in the same setting: with `Cc1ccnc(NC(=S)N2CCN(c3cccc(C(F)(F)F)c3)CC2)n1` the entry was “inactive”. Regarding `FC(F)(F)c1ccccc1-c1nc(NCc2ccc(-c3ccc(Cl)c(Cl)c3)cc2)c2ccccc2n1`, the Potency entry in assay [1] was “inactive”. Further, in assay [2], the Potency is 20.1 µM (active). Regarding `NC(=O)C1CCN(c2nc(-c3ccc(OC(F)(F)F)cc3)cs2)CC1`, in assay [1], the Potency result is “inactive”. Still for that read-out and setting: with `C=C1C(=O)O[C@H]2C1[C@H](OC(=O)/C(=C/CO)COC(=O)/C(C)=C/CO)CC(=C)[C@@H]1CC(=O)[C@@H](C)[C@@H]12` (some centres undefined) the entry was “inactive”; with `COc1ccc(-c2ccc3ncnc(NCc4cccs4)c3c2)cc1OC`, “inactive”; with `N#Cc1c(-c2ccc(-c3ccccc3)cc2)no[n+]1[O-]`, “inactive”.

For the compound `c1ccc(-n2ccc(-c3nnc4n3CCCCC4)c2)cc1`, the Potency entry in assay [1] was “inactive”. For `COc1ccc([C@@H](O)[C@@H](C)Oc2ccc([C@H]3O[C@H](c4ccc(O[C@H](C)[C@H](O)c5ccc(OC)c(OC)c5)c(OC)c4)[C@H](C)[C@H]3C)cc2OC)cc1OC`, the Potency was 13.2 µM (active) in assay [3]; 1.05 µM (active) in assay [4]; 4.17 µM (active) in assay [5]; 23.5 µM (active) in assay [6]; 18.6 µM (active) in assay [7]; 18.6 µM (active) in assay [8]. `COc1nc(N)nc2c1ncn2C1OC(CO)C(O)C1O` (centres undefined): the viability in assay [3] was 114%. The Potency result in assay [4] and in assay [5] was “inactive” each time. Take `C[C@H]1CC2[C@@H]3CCC4=CC(=O)C=C[C@]4(C)[C@@]3(F)[C@@H](O)C[C@]2(C)[C@@]1(O)C(=O)CO` (some centres undefined): the viability in assay [3] is 115%. The Potency entry in assay [4], in assay [5] and in assay [6] was “inactive” each time.

What is called viability is a read-out of living cells in per cent, often relative to untreated cells.

The record behind these values is PubChem BioAssay (NCATS).
